# Source: PubChem BioAssay (several laboratories)
# The list is not random: actives were taken first. Their share in the collection is about 2.2%.
# HSP90 refold inh: HSP90 inhibitors, primary screen, cell lysate, luminescence. inhibition, % at 5.6 µM. Heat shock protein HSP 90 (rabbit reticulocyte lysate; luciferase refolding). AID 1789, 2009. Rabbit reticulocyte lysate, luciferase refolding luminescence, 3 h. 290,000 compounds, 0.91% hits;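 active = inhibition above the screen-wide mean plus 3 SD, computed separately per campaign, cut at about 16% in these data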;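 note: inhibitors lower the luminescence because luciferase stays unfolded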
# LGR2 inh: inhibitors of bursicon-induced LGR2 CRE-luciferase signal, primary screen, cell-based, HEK293, CRE-luciferase reporter, bursicon stimulation | Drosophila bursicon receptor LGR2 (rickets) | bursicon-stimulated, 4 h | inhibition, % at 9.99 µM | 380,000 compounds, 0.35% hits;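 active = drop in luminescence signal, shown as inhibition above about 50% in the replicate tests, limit read from the data, passing the limit was not always enough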;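 note: agonist challenge used bursicon conditioned medium at about half maximal strength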
# TROY signal inh: inhibitors of TROY-driven NF-kB signaling, primary screen, Q293 LMP1-TROYcd cells, NF-kB luciferase, uHTS; Q293 LMP1-TROYcd NF-kB luciferase reporter, 4 h; inhibition, % at 10 µM; 360,000 compounds, 0.98% hits; AID 1347056, 2019;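 active = compounds whose plate-normalised and pattern-corrected inhibition of the luciferase reporter signal at the single screening dose is 50% or more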
# TWEAK-Fn14 inh: inhibitors of TWEAK-Fn14 signaling, primary screen, luciferase reporter cells, uHTS; TWEAK-stimulated Fn14 reporter cells, luciferase luminescence, 8 h; AID 1159606, 2016; 360,000 compounds, 2% hits; inhibition, % at 10 µM; in the data active = inhibition above about 50%
# Numbers stand for hits; - = inactive; . = no result given.
SMILES,HSP90 refold inh,LGR2 inh,TROY signal inh,TWEAK-Fn14 inh
COc1ccc(CC(=O)N2CCN(C)CC2)cc1,-,.,-,-
C=C1C(=O)O[C@@H]2C[C@@H](C)[C@@H]3C=CC(=O)[C@@]3(C)[C@@H](O)[C@H]12,.,102,-,104
Cc1ccc(OC(=O)N(C)C[C@H]2OCc3ccccc3-c3c(n(C)c4ccccc34)C(=O)N([C@H](C)CO)C[C@@H]2C)cc1,.,-,.,.
O=C(c1cc(C(=O)NCc2ccccc2)c(=O)n(Cc2ccccc2)c1)c1cc(Br)ccc1O,-,-,-,51
C=C(C=O)CC1CC(O)[C@]2(C)OC3CC4OC5C[C@]6(C)O[C@]7(C)CCC8OC9C[C@]%10(C)OC%11C(C)=CC(=O)OC%11CC%10OC9C[C@@H](C)C8OC7CC6O[C@]5(C)CC5OC5C4OC3CC2O1 (stereo partly specified),-,.,89,108
CC(=O)C1CCC2(O)C3CCC4=CC(=O)CCC4(C)C3CCC12C (stereo unspecified),.,-,-,-
Nc1c(C(=O)NCc2ccco2)c2nc3ccccc3nc2n1Cc1ccccc1,-,-,-,50
COCCOC(=O)c1c(N)n(Cc2ccccc2)c2nc3ccccc3nc12,-,.,65,-
CC1=CC2/C=C(\C)CCC(O)C(O)/C=C/C(=O)C23C(=O)NC(CC(C)C)C3C1C (stereo unspecified),-,.,61,93
COC(=O)C12OCC34C(CC5C(C)=C(O)C(=O)CC5(C)C3C(O)C1O)OC(=O)C(OC(=O)/C=C(\C)C(C)C)C24 (stereo unspecified),.,101,85,95
COc1cccc(-c2ccc3n(c2=O)C[C@@H]2[C@@H](CO)[C@H](C(=O)O)[C@H]3N2Cc2ccccc2F)c1,.,-,.,.
O=C(Cc1ccccc1)N1C[C@H]2[C@@H](c3ccccc31)[C@@H](CO)N2Cc1ccccc1,.,-,.,.
O=[N+]([O-])c1ccc(C2C3C(c4ccccc4)=NC4(CCCC4)N32)cc1 (stereo unspecified),-,-,-,-
COc1ccc(C#Cc2ccc([C@@H]3[C@H]4CN(C(=O)Cc5cccnc5)CCCCN4[C@H]3CO)cc2)cc1,.,-,.,.
CC1(C)N=C(c2ccccc2)[C@@H]2C(c3ccc([N+](=O)[O-])cc3)N21 (stereo partly specified),-,-,53,-
Oc1ccc(-[n+]2c(-c3ccccc3)cc(-c3ccccc3)cc2-c2ccccc2)cc1,.,103,62,87
COC(=O)[C@@H]1[C@@H](CO)[C@@H]2Cn3c(ccc(-c4ccncc4)c3=O)[C@H]1N2S(=O)(=O)c1ccccc1C,.,-,.,.
Cc1cccc(S(=O)(=O)N2[C@@H]3c4ccc(-c5ccncc5)c(=O)n4C[C@H]2[C@H](CO)[C@H]3C(=O)O)c1,.,-,.,.
COc1ccc(Cn2c(N)c(C(=O)NCc3ccco3)c3nc4ccccc4nc32)cc1,-,.,69,-
CC=Cc1ccc2n(c1=O)C[C@H]1[C@H](CO)[C@@H](C(=O)OC)[C@@H]2N1CC1CC1 (mixture of isomers),.,-,.,.
NC(N)=N/N=C/c1cn(-c2ccccc2)nc1-c1cccs1,-,106,-,-
C[C@@H]1O[C@@H](O[C@@H]2C=C3CCC4C(CC[C@]5(C)[C@@H](c6ccc(=O)oc6)CC[C@]45O)[C@@]3(C)CC2)[C@H](O)[C@H](O)[C@H]1O (stereo partly specified),.,-,-,82
COc1ccc(CC2NCC(O)C2OC(C)=O)cc1 (stereo unspecified),.,.,88,100
CC(C)CCOC(=O)c1c(N)n(CC2CCCO2)c2nc3ccccc3nc12 (stereo unspecified),-,.,-,-
COC(=O)C[C@H]1CC[C@@H]2NC[C@@H](O)COC[C@H]2O1,.,-,.,.
SMILES,HSP90 refold inh,LGR2 inh,TROY signal inh,TWEAK-Fn14 inh
CC(C)CCn1c(N)c(C(=O)OCC2CCCO2)c2nc3ccccc3nc21 (stereo unspecified),-,.,60,-
COC(=O)[C@@H]1[C@@H](CO)[C@@H]2Cn3c(ccc(/C=C/c4ccccc4)c3=O)[C@H]1N2CC1CCCC1,.,-,.,.
CCN1[C@@H]2Cn3c(ccc(-c4ccc(OC)cc4)c3=O)[C@H]1[C@@H](C(=O)OC)[C@@H]2CO,.,-,.,.
C[C@@H]1O[C@@H](O[C@@H]2C=C3CC[C@@H]4C(CC[C@]5(C)[C@@H](c6ccc(=O)oc6)CC[C@]45O)[C@@]3(C)CC2)[C@H](O)[C@H](O)[C@H]1O (stereo partly specified),.,86,51,86
CCCNC(=O)[C@H]1[C@H](CO)[C@H]2Cn3c(cccc3=O)[C@@H]1N2CCC,.,-,.,.
CCOc1ccc(-c2cc(C)[n+](CCc3ccc(OC)c(OC)c3)c(-c3ccc(OCC)cc3)c2)cc1,-,-,53,-
COC(=O)C[C@H]1CC[C@H]2NC[C@H](O)COC[C@@H]2O1,.,-,.,.
CCCCC(CC)COCCCN=Cc1c(O)[nH]c(=S)[nH]c1=O (stereo unspecified),-,-,-,60
Nc1c(C(=O)NCc2ccco2)c2nc3ccccc3nc2n1Cc1ccc(F)cc1,-,-,62,-
Nc1cccc(SC2CC(=O)N(c3ccc(Cl)cc3C(=O)c3ccccc3)C2=O)c1 (stereo unspecified),.,-,-,54
O=C(Cc1ccccc1)N1CC2(C1)[C@H](c1ccccc1)[C@H](CO)N2Cc1cccc(F)c1,.,-,.,.
N#Cc1cccc(-c2ccc([C@H]3[C@H](CO)N4CCCCN(C(=O)Cc5cccnc5)C[C@@H]34)cc2)c1,.,-,.,.
C[C@H]1CN([C@@H](C)CO)C(=O)c2c(c3ccccc3n2C)-c2ccccc2CO[C@@H]1CN(C)C(=O)Oc1ccccc1,.,-,.,.
C/C1=C\[C@@H](C)C/C=C/[C@H]2[C@@H]3O[C@]3(C)[C@@H](C)[C@H]3[C@H](Cc4c[nH]c5ccccc45)NC(=O)[C@]32C(=O)/C=C/C(=O)[C@@H]1O,-,.,-,-
CC(C)OC(=O)c1c(N)n(CC2CCCO2)c2nc3ccccc3nc12 (stereo unspecified),16,.,-,-
Cc1ccc(O)c(C(=O)c2cc(C(=O)NCc3ccccc3)c(=O)n(Cc3ccccc3)c2)c1,-,-,-,-
O=C(O)[C@@H]1[C@@H](CO)[C@@H]2Cn3c(ccc(C4=CCCCC4)c3=O)[C@H]1N2C(=O)Cc1ccccn1,.,-,.,.
CC=Cc1ccc2n(c1=O)C[C@H]1[C@H](CO)[C@@H](C(=O)OC)[C@@H]2N1S(=O)(=O)c1ccccc1C (mixture of isomers),.,-,.,.
CC[n+]1c(-c2ccccc2)c2cc(N)ccc2c2ccc(N)cc21,.,-,53,95
COC(=O)C[C@@H]1CC[C@H]2NC[C@H](O)COC[C@@H]2O1,.,-,.,.
c1ccc(P(c2ccccn2)c2ccccn2)cc1,-,-,59,-
